Several values for one entry are separate records, joined by “and”; a condition that tells them apart may be missing. Equal entries are not always repeated. About 83,000 compounds went through this panel and 20% of them were active in at least one assay; those are over-represented in the sample as a whole.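 A percent growth of 40 corresponds to 60% growth inhibition; 0 means no net growth; -100 means all cells died. Active threshold: below 10.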 A number with no mark means an inactive call. Activity calls are given as the source filed them.

The first test concerns OVCAR-8 ovarian. Put plainly: NCI-60 one-dose screen, 48 h (100 = growth as untreated, 0 = no growth, -100 = all killed). To be noted: 10 µM. As for the experimental part:
Growth inhibition of the OVCAR-8 human tumor cell line is measured as a screen for anti-cancer activity. Cells are grown in 96 well plates and exposed to the test compound for 48 hours. Compounds are tested at a single concentration, which is 10^-5 M for most compounds. The reported endpoint is percent growth (GI% or GIPRCNT), where numbers from 0 - 100% represent growth inhibition, and numbers from -100% - 0 represent cell death. For example, a value of 40 represents 60% growth inhibition. A value of 0 means no net growth occurred over the course of the experiment. A value of -40 indicates 40% of cells at the beginning of the experiment died by the end of the experiment. A value of -100 means all cells are dead at the end of the experiment.
NCI-60 Human Tumor Cell Lines Screen was performed using the standard one-dose NCI protocol, which is described in more detail at https://dtp.cancer.gov/discovery_development/nci-60/default.htm.
Compounds with GIPRCNT values below 10 were considered active. Activity score was based on GIPRCNT using the following formula: […]
Score is 0 for GIPRCNT values of 100 or above, 50 for GIPRCNT values of 0, and 100 for GIPRCNT values of -100.
Consider `O=C(Nc1c(Cl)cccc1Cl)Oc1cccc2cccnc12`, for which the growth is 27%. Same read-out and setting: for `COc1ccc(-c2cscc2N)cc1` the value was 77.6%; for `CN(C)C(=O)c1ccc(SC(=S)NCc2ccccc2)cc1`, 106%.

Staying with this test, now noted: 10 µM unless noted.
In the case of `N#CSCC(=O)c1ccc(Cl)cc1`, the growth is 63.7%. Turning to `COC(=O)[C@@]12OC[C@]34[C@H]([C@@H](O)[C@@H]1O)[C@@]1(C)[C@H](O)C(=O)C=C(C)[C@@H]1C[C@H]3OC(=O)C(OC(C)=O)[C@@H]24` (stereo not given in full), the growth was -18.6% (active). On to `Cc1ccc2nc(C[n+]3ccc4ccccc4c3)ccc2c1`, for which the growth was 57.8%. With `O=[N+]([O-])c1ccc2c(N=Nc3ccc4ccccc4c3O)c(O)cc(S(=O)(=O)O)c2c1`, the growth is 70.5%. The same measure, in the same setting: to `CCOC(=O)/C=C/c1ccc([N+](=O)[O-])o1` belongs 11.4%.

Consider `CC(C)(C)c1ccc(O)c(C2CCCCC2)c1`, for which the growth was 96.3%. Still for that read-out and setting: for `Nc1nc(N)c2nc(CNc3ccc(C(=O)NC(CCC(=O)O)C(=O)O)cc3)cnc2n1` (stereo not given) the value was 31.7% and 34.9%; for `O=C(/C=C\c1ccccc1)N1c2ccccc2CC1c1c[nH]c2ccccc12` (stereo not given), 81%. On the same count and under the same terms, to `CC(=Nc1ccc(N(C)C)cc1)c1ccccc1` belongs 25.7%. The same measure, in the same setting: for `Cc1ccc2nc(-[n+]3cc4ccccc4cc3C)ccc2c1` the value was 33.6%; for `CNc1ccc2c(c1)c1ccccc1n2C`, 100%. On to `O=C1c2ccccc2C(=O)c2sc(Nc3ccc(Cl)cc3)nc21`, for which the growth was 10.6%. On the same count and under the same terms, to `Oc1c(Br)c(Br)c(O)c(Br)c1Br` belongs 102%. As to `O=C(O)c1ccc2c3c(ncnc13)-c1ccccc1C2=O`, the growth was 79.9%.

Consider `NC(=S)N/N=C/c1ccc(Cl)s1`, for which the growth was 106%. On the same count and under the same terms, for `Cc1cc(C(C)(CC(C)C)c2ccc(O)c(C)c2)ccc1O` the value was 91.2%. For the compound `Cn1c2ccccc2c2nnc(N/N=C/c3ccccn3)nc21`, the growth is 23.9%. On to `C=CCOc1ccc(N=NC(C#N)C#N)cc1`, for which the growth is 86.9%. On the same count and under the same terms, for `O=C(Nc1ccc(F)cc1)ON=C1CCCCC1` the value was 106% [100 µM]; for `O=C1C=CC(=O)N1C1c2ccccc2-c2ccccc21`, 99.8%; for `CC1OC(OC2C(OC3CCC4(C)C(CCC5(C)C4CC=C4C6CC(C)(C)CCC6(CO)C(O)CC45C)C3(C)C)OC(C(=O)O)C(OC3OC(COC4OC(CO)C(O)C(O)C4O)C(O)C(O)C3O)C2O)C(O)C(O)C1O` (stereo not given), -51.8% (active). With `CCC(CC)COC(=O)c1ccc(O)c(O)c1`, the growth was 59.9%.

On to `CCCCCC(CCCCC)C(=O)O`, for which the growth is 113%.

`N#CSCc1c(Cl)cccc1Cl`: the growth was 100%.

Turning to `O=C1c2cccnc2-c2nccc3c2c1nc1cc(Br)ccc13`, the growth is -41.9% (active). Still for that read-out and setting: to `Oc1c(Cl)cc(Cl)c2cccnc12` belongs 41.2%. As for `N#Cc1ccc([N+](=O)[O-])o1`, the growth is 89.9%. On the same count and under the same terms, to `Cc1ccc(C(=Nc2ccccc2)N=P(c2ccccc2)(c2ccccc2)c2ccccc2)cc1` belongs 6.99% (active).

For `COC(=O)Nc1nc2ccc(C(=O)c3ccccc3)cc2[nH]1`, the growth is 22% and 20.6% and 22.1%. For `CCCCCCCCCCCCCCCC[N+](C)(CCO)Cc1cnc[nH]1` (stereo not given), the growth is -4.26% (active). On the same count and under the same terms, to `CNc1ccc(N)cc1` belongs 113%; to `CN(C)c1ccc(C(=C2C=CC(=[N+](C)C)C=C2)c2ccc(N(C)C)cc2)cc1` (tested in a mixture with another compound), -23.2% (active); to `O=C(Nc1cccc(Br)c1)Oc1ccc(Cl)c2cccnc12`, 16% [100 µM]. On the same count and under the same terms, to `N#CSCc1ccc(CSC#N)c(Cl)c1` belongs 95.6%.

Staying with this test, now noted: 100 µM.
Consider `O=C(Nc1c(Cl)cccc1Cl)Oc1cccc2cccnc12`, for which the growth was 10.2%. Still for that read-out and setting: for `COc1ccc(-c2cscc2N)cc1` the value was 48.9%; for `CN(C)C(=O)c1ccc(SC(=S)NCc2ccccc2)cc1`, -6.08% (active).

The values are drawn from PubChem BioAssay (NCI).
